Here are results for 40 compounds from PubChem BioAssay (NCI).

Structures are written as SMILES. This is part of a sample that, as a whole, favours compounds with a hit. Of some 83,000 tested, about 20% had one in any assay.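 A percent growth of 40 corresponds to 60% growth inhibition; 0 means no net growth; -100 means all cells died. Active threshold: below 10.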 Values without a mark were called inactive. The source made the active and inactive calls.

The subject of the assay is SNB-19 CNS. Kind of assay: NCI-60 one-dose screen, 48 h (100 = growth as untreated, 0 = no growth, -100 = all killed). The following applies: 10 µM unless noted. The protocol: Growth inhibition of the SNB-19 human tumor cell line is measured as a screen for anti-cancer activity. Cells are grown in 96 well plates and exposed to the test compound for 48 hours. Compounds are tested at a single concentration, which is 10^-5 M for most compounds. The reported endpoint is percent growth (GI% or GIPRCNT), where numbers from 0 - 100% represent growth inhibition, and numbers from -100% - 0 represent cell death. For example, a value of 40 represents 60% growth inhibition. A value of 0 means no net growth occurred over the course of the experiment. A value of -40 indicates 40% of cells at the beginning of the experiment died by the end of the experiment. A value of -100 means all cells are dead at the end of the experiment.
NCI-60 Human Tumor Cell Lines Screen was performed using the standard one-dose NCI protocol, which is described in more detail at https://dtp.cancer.gov/discovery_development/nci-60/default.htm.
Compounds with GIPRCNT values below 10 were considered active. Activity score was based on GIPRCNT using the following formula: […]
Score is 0 for GIPRCNT values of 100 or above, 50 for GIPRCNT values of 0, and 100 for GIPRCNT values of -100.
`CCCCCCNC(=O)Oc1ccc(/C(=C(\C)c2ccc(Cl)cc2)c2ccc(OCCN(C)C)cc2)cc1`: the growth is 60.8%.

In the case of `N#Cc1c(-c2cccs2)cc(-c2cnccn2)nc1SCC(=O)NNC(=S)Nc1ccc(F)cc1`, the growth is 94.7%.

With `COc1ccc(-c2nnc(SCc3ccc(O)c4ncccc34)n2-c2ccccc2)cc1`, the growth is 14.4%.

Consider `CNC(=O)c1cc(Oc2ccc3nc(NC(=O)c4ccc(CN5CCCN(C)CC5)c(C(F)(F)F)c4)sc3c2)ccn1`, for which the growth is 7.5% (active).

Consider `O=C(CN1C(=O)S/C(=C\c2ccccc2)C1=O)Nc1ccc(C(=O)/C=C/c2cc3ccccc3nc2Cl)cc1`, for which the growth was 86.2%.

For `CCOc1c(C#N)c(Nc2ccc(S(N)(=O)=O)cc2)c(C#N)c2nnc(C)n12`, the growth was 101%.

As for `COc1ccc(C2C(C#N)=C(N)Oc3c2sc2ccc(C)cc32)cc1` (stereo not given), the growth is 38.6%.

As to `CCN(CC)Cc1c(-c2cccc(OC(F)(F)F)c2)[nH]c2ccc(N3CCCC3)cc2c1=O`, the growth is 90.6%.

On to `COCCOc1ccc(-c2csc(NC(C)=O)n2)cc1NS(=O)(=O)c1cccc2c(N(C)C)cccc12`, for which the growth was 71%.

As for `NS(=O)(=O)c1ccc(Nc2nc(N/N=C/c3ccc(C(F)(F)F)cc3)nc(Nc3ccccc3)n2)cc1`, the growth is 33.8%.

As to `CCn1c2ccc(/C=N/NS(=O)(=O)CCN(C)C)cc2c2cc(/C=N/NS(=O)(=O)CCN(C)C)ccc21`, the growth is 100%.

As to `CCCC(=O)NC(c1cccnc1)c1ccc2c(C)ccnc2c1O` (stereo not given), the growth is 37.8%.

On to `CC(C)c1nn(-c2ccccc2)c(N2CCCCC2)c1/C=N/NC(N)=S`, for which the growth is 92%.

For `O=C(NCCCNc1cc(-c2cn(-c3ccccc3)nc2-c2cccc(O)c2)ccn1)Nc1cc(C(F)(F)F)cc(C(F)(F)F)c1`, the growth is 68.5%.

As to `Oc1ccc(CSc2nnc(-c3ccccc3)o2)c2cccnc12`, the growth is 17%.

As to `Cc1ccc(NC(=O)c2ccc(CN3CCN(C)CC3)c(C(F)(F)F)c2)cc1Oc1ccc(-c2[nH]nc3ncnc(N)c23)cc1`, the growth is 99.2%.

As for `O=C1[C@H]2Cc3c([nH]c4ccccc34)[C@@H](c3ccc(Cl)cc3)N2C(=O)CN1C1CCN(Cc2c(Cl)cccc2Cl)CC1`, the growth was 94.2%.

As for `CCCC(=O)NC(c1cccnc1)c1cc(Cl)c2cccnc2c1O` (stereo not given), the growth was 19.4%.

Turning to `O=C(CCCCCCN1CC(=O)N2[C@@H](c3ccccc3)c3[nH]c4ccccc4c3C[C@H]2C1=O)NO`, the growth was 67.1%.

As to `Cc1ccc(NC(=O)c2ccc(CN3CCN(C)CC3)c(I)c2)cc1Oc1ccc(-c2[nH]nc3ncnc(N)c23)cc1`, the growth is 96.5%.

For the compound `COc1ccc(-c2ccnc3c(C#N)c(Nc4ccccc4)nn23)cc1OC`, the growth is 95.1%.

In the case of `C#C[C@]1(O)CC[C@H]2[C@@H]3CC=C4c5sc(C6CCOCC6)nc5CC[C@]4(C)[C@H]3CC[C@@]21C`, the growth is 86.1%.

With `COc1ccc(-c2nnc(SCc3ccc(O)c4ncccc34)o2)cc1`, the growth is 22.3%.

As for `CCOC(=O)c1nn(-c2ccc(C)cc2)c(=O)c2c(N)c(C#N)c(-c3ccc(OC)cc3)cc12`, the growth is 91.3%.

Take `COc1ccc(/C(C)=C(\c2ccc(Cl)cc2)c2ccc(OCCN)cc2)cc1`: the growth is 87.8%.

Turning to `Cc1cc(NS(=O)(=O)c2ccc(-c3cnc(C4CC4)o3)cc2)ccc1I`, the growth was 40.1%.

Take `COc1ccc(NC(=O)[C@H](C)NC(=O)OC(C)(C)C)cc1C(=O)Nc1cccc(-c2cc(=O)c3c(OC)c(OC)c(OC)cc3o2)c1`: the growth is 16.9%.

For the compound `O=C(Cn1cc(CN2C(=O)c3ccc([N+](=O)[O-])cc3C2=O)nn1)Nc1ccc(F)cc1Cl`, the growth was 97.2%.

For `COc1ccc2c(C3=C(c4c[nH]c5ccccc45)C(=O)N(O)C3=O)coc2c1`, the growth is 95.1%.

As to `O=c1c2c(O)cccc2oc2c3c(cc(O)c12)O[C@H]1OC=C[C@@H]31`, the growth is 96.8%.

With `CC(=O)c1sc(Nc2cccc(Nc3nc(C)c(C)s3)c2)nc1C`, the growth is 90.9%.

As for `CC[C@@](C)(NC(=O)C(C)(C)NC(=O)[C@@H](NC(=O)[C@@H]1CCCN1C(=O)C(C)(C)NC(=O)[C@H](CC(C)C)NC(=O)CNC(=O)C(C)(C)NC(=O)[C@@H](NC(=O)C(C)(C)NC(=O)[C@H](CCC(N)=O)NC(=O)[C@H](C)NC(=O)C(C)(C)NC(=O)[C@H](C)NC(=O)C(C)(C)NC(=O)[C@@H]1CCCN1C(=O)C(C)(C)NC(C)=O)C(C)C)C(C)C)C(=O)N[C@@H](CCC(N)=O)C(=O)N[C@@H](CCC(N)=O)C(=O)N[C@H](CO)Cc1ccccc1`, the growth was 21% [4.25 µM].

Regarding `CS(=O)(=O)c1nccc(-c2c(-c3ccc(F)c(OCCc4ccccc4)c3)nc3sccn23)n1`, the growth was 81.7%.

For the compound `Cc1cc(Cl)cc(NS(=O)(=O)c2ccc(-c3cnc(C4CC4)o3)cc2)c1`, the growth is 36%.

Consider `Oc1ccccc1-c1nnc(SCc2ccc(O)c3ncccc23)n1-c1ccccc1`, for which the growth is 16.5%.

Turning to `COc1cnc2c(c1)C(=O)c1c-2n(CCCNCC2CC2)c(=O)c2cc(F)ccc12`, the growth was 4.94% (active).

With `CC1=CC(=O)CC(C)(C)[C@@]1(O)/C=C/C(C)=C\C(=O)O`, the growth is -9.04% (active).

With `O=C(NNc1nc2cc(F)cc(F)c2n2cccc12)c1ccncn1`, the growth is 21.9%.

On to `O=C(CCCCCCN1CC(=O)N2[C@@H](c3cccc(Br)c3)c3[nH]c4ccccc4c3C[C@H]2C1=O)NO`, for which the growth is 38%.

Turning to `COc1ccc(-c2cc(-c3cccc4ccccc34)n3c(n2)nc2ccccc23)cc1OC`, the growth was 16.7%.
